Results on 20 molecules are retold here after PubChem BioAssay (NCI).

Test [1] is described as follows: NCI Yeast Anticancer Drug Screen. Data for the rad50 strain (AID 155).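 Note: 0% = growth of vehicle-only cultures of the same strain.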 As to conditions: S. cerevisiae rad50 strain growth inhibition; at 50.0 µM; active compounds read high. The method in brief: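 Yeast carrying a defined DNA repair defect were exposed to test compounds, and growth was compared with vehicle-treated controls to give percent inhibition.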
A short description of test [2]: NCI Yeast Anticancer Drug Screen. Data for the mec2-1 strain (AID 157). As to conditions: S. cerevisiae mec2-1 strain, at 50.0 µM, active compounds read high. The method in brief: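 Mutant yeast (mec2-1) grown with compound; growth inhibition relative to vehicle control reported.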
Test [3] is described as follows: NCI Yeast Anticancer Drug Screen. Data for the sgs1 mgt1 strain (AID 161).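 Note: 0% = growth of cultures given vehicle only.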 As to conditions: S. cerevisiae sgs1 mgt1 strain, at 50.0 µM, active compounds read high. The method in brief: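 Yeast cells carrying a defined DNA-repair defect were exposed to test compounds. Growth inhibition was measured relative to vehicle-treated controls.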
A short description of test [4]: NCI Yeast Anticancer Drug Screen. Data for the cln2 rad14 strain (AID 165).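 Note: 0% = growth equal to vehicle treated cultures.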 As to conditions: S. cerevisiae cln2 rad14 strain, at 50.0 µM, active compounds read high. The method in brief:
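Readout is yeast growth inhibition versus vehicle-treated controls, using a strain with cln2 and rad14 alterations exposed to compound.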

A short description of test [5]: NCI Yeast Anticancer Drug Screen. Data for the bub3 strain (AID 167). To be noted: S. cerevisiae bub3 mutant strain, at 50.0 µM, active compounds read high. The method in brief: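 Compounds were applied to a genetically altered yeast strain carrying a cell-cycle control defect. Growth inhibition was scored against vehicle-treated controls.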
Test [6] can be described thus: NCI Yeast Anticancer Drug Screen. Data for the mlh1 rad18 strain (AID 175). As to conditions: S. cerevisiae mlh1 rad18 strain growth inhibition; at 50.0 µM; active compounds read high. The method in brief: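 Genetically defined yeast (DNA repair-deficient) exposed to compounds; growth inhibition determined relative to vehicle.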

Molecules are shown by their SMILES. Compounds without any hit were thinned out: in the full panel of roughly 79,000, 15% have a hit. Values without a mark were called inactive. Activity calls are given as the source filed them. Cut-off read from the data, not from the text of the source: active = growth inhibition above about 70%; inactive = the rest.

For `CCCO[As](=O)(OCCC)OCCC`, the growth inhibition is 5.55% in test [1]; 6.95% in test [2]; 5.8% in test [3]; 11.8% in test [4]; 24.1% in test [5]; -9.1% in test [6].
In the case of `O=c1cccc2n1CC1CNCC2C1` (stereo not given), the growth inhibition in test [1] was 10.6%; in test [2], 13.4%; in test [3] it was -16.2%; in test [4] it was 7.65%; in test [5], 15.7%; in test [6] it was -22.1%.
As to `NC1C[S][Sn][O]C1=O` (stereo not given), the growth inhibition in test [1] is 14.2%; in test [2], 14.3%; in test [3], 3.2%; in test [4] it was -21.4%; in test [5], 4.9%; in test [6], 14.6%.
With `N#CS.N=C=S.N=C=S.[Cu+2].[NH2-].[NH2-].[NH2-].[NH2-].c1ccc2ncccc2c1`, the growth inhibition is -10.4% in test [1]; -16.6% in test [2]; -24.2% in test [3]; 26.2% in test [4]; -9.6% in test [5]; -12.5% in test [6].
Turning to `CCOP(=O)(CC(=O)c1ccccc1)OCC`, the growth inhibition in test [1] is 10.1%; in test [2], 1.25%; in test [3], -18.1%; in test [4] it was 0.6%; in test [5] it was -1.45%; in test [6], 20.8%.
Regarding `C1CCC(NC2CCCC2)C1`, the growth inhibition in test [1] is 13.4%; in test [2], -0.5%; in test [3] it was 10.1%; in test [4], 11.7%; in test [5], -8.4%; in test [6] it was 5.45%.
Turning to `CC(C)=CC(=O)N(C)C1C2CN3CCC(O2)C13` (stereo not given), the growth inhibition was 7.3% in test [1]; 14.6% in test [2]; 14.1% in test [3]; 43.9% in test [4]; 29.9% in test [5]; 21.6% in test [6].
As for `CC(C)OC(=O)Nc1cccc(Cl)c1`, the growth inhibition in test [1] is 25.9%; in test [2] it was 1.75%; in test [3], 23.9%; in test [4] it was -3.85%; in test [5], 0.3%; in test [6], 4.5%.
With `OC[P+](CO)(CO)CO`, the growth inhibition in test [1] was -2.8%; in test [2], 1.05%; in test [3], -8.15%; in test [4] it was -24.9%; in test [5], 14.7%; in test [6], -5.9%.
On to `O=[N+]([O-])O.[Ce]`, for which the growth inhibition was 13.3% in test [1]; 3.35% in test [2]; 17.9% in test [3]; 5.8% in test [4]; 24.6% in test [5]; 4.15% in test [6].
Take `CN(C)P(=S)(N(C)C)N1CCOCC1`: the growth inhibition in test [1] is -7.6%; in test [2], -13.3%; in test [3], 6.55%; in test [4], -16.8%; in test [5], -28.3%; in test [6] it was -9%.
In the case of `N#C[S-].N#C[S-].[Au+3].[Au+3].[CH3-].[CH3-].[CH3-].[CH3-]`, the growth inhibition is 51.4% in test [1]; 11% in test [2]; 61.5% in test [3]; 33.4% in test [4]; 12.5% in test [5]; 53.5% in test [6].
For the molecule `N#CS.[Cr+3].[NH-]CC[NH-].[NH-]CC[NH-].[NH-]CC[NH-]`, the growth inhibition in test [1] was 14.8%; in test [2], -0.5%; in test [3], 10.2%; in test [4], 12.8%; in test [5], -2.75%; in test [6], 5.05%.
Turning to `CNC(=O)Oc1cc(OC)ccc1C(=O)c1ccccc1`, the growth inhibition in test [1] was 2.45%; in test [2], 6.85%; in test [3], 32.6%; in test [4], -21.6%; in test [5], 5.35%; in test [6] it was 47%.
As for `OC[CH2][Hg][I]`, the growth inhibition in test [1], in test [2], in test [3], in test [4], in test [5] and in test [6] was 99.8% (active) in each case.
As for `O=c1[nH]c(O)c(N=Nc2ccc([N+](=O)[O-])cc2[N+](=O)[O-])c(=O)[nH]1`, the growth inhibition in test [1] is 14.7%; in test [2], 15.4%; in test [3], 22.2%; in test [4], 14.7%; in test [5], -11.7%; in test [6] it was 7.35%.
Consider `ICCCI`, for which the growth inhibition was 0.6% in test [1]; -29.8% in test [2]; 16.1% in test [3]; 3.8% in test [4]; 19% in test [5]; 3.2% in test [6].
For `CCC1CC[N-]CC1.CCC1CC[N-]CC1.[Cl][Pt+2][Cl]`, the growth inhibition in test [1] is -0.95%; in test [2], 14.8%; in test [3], 73% (active); in test [4] it was -42.5%; in test [5], 18.1%; in test [6], 48.8%.
For `OCC(Br)(Br)Br`, the growth inhibition in test [1] was 44.4%; in test [2] it was -4.3%; in test [3], 19.5%; in test [4], 3.7%; in test [5], -2.55%; in test [6] it was 27.9%.
For `O=C(O)CN(CCN(CC(=O)O)CC(=O)O)CC(=O)O.[Ni+2]`, the growth inhibition in test [1] was -29.2%; in test [2], -23%; in test [3], -11.5%; in test [4], -15%; in test [5], 0.4%; in test [6], -19.9%.
